Laboratory results: the supplement of paper PMC7366291
Where a name gives a salt, the structure may show the parent alone. ± gives the standard deviation.

tested on: Danio rerio Tg(wt1b:EGFP) embryo, pronephros; experiment: glomerular separation, fold change vs DMSO control; higher = glomeruli further apart (abnormal); conditions: 25 µM; exposure: 24-48 hpf
Method in brief: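 Dechorionated Tg(wt1b:EGFP) zebrafish embryos were exposed to 25 μM compound in 0.5% DMSO, HEPES-buffered E3 with 0.003% PTU, from 24 to 48 hpf at 28.5°C. Pronephroi were imaged dorsally in agarose-filled 96-well plates (470 nm, 10 z-slices). On maximum projections, 16 reference points were set manually in Fiji and a macro computed distances and angles. Values more than 2 SD from the feature mean were excluded. Each feature is a fold change relative to the mean of same-day DMSO controls.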

SMILES	glomerular separation
Cc1cccc(C)c1OCC(C)N (stereo not drawn) [Mexiletine hydrochloride]	0.9 ± 0.27
CCCOc1ccccc1-c1nc2[nH]nnc2c(=O)[nH]1 [Zaprinast]	1.56 ± 0.95
CN(C)CCCN1c2ccccc2Sc2ccccc21 [Promazine hydrochloride]	1.25 ± 0.35
CCCCC(=O)N(Cc1ccc(-c2ccccc2-c2nnn[nH]2)cc1)[C@H](C(=O)O)C(C)C [Valsartan]	0.756 ± 0.22
OCCN1CCN(CCCN2c3ccccc3Sc3ccc(C(F)(F)F)cc32)CC1 [Fluphenazine dihydrochloride]	1.03 ± 0.53
CC(C)C(=O)OCC(=O)[C@@]12O[C@H](C3CCCCC3)O[C@@H]1C[C@H]1[C@@H]3CCC4=CC(=O)C=C[C@]4(C)[C@H]3[C@@H](O)C[C@@]12C [Ciclesonide]	1.7 ± 0.91
Nc1ccc(C(=O)O)c(O)c1 [4-aminosalicylic acid]	0.608 ± 0.17
N=C(N=C(N)N)N1CCOCC1 [Moroxidine hydrochloride]	1.26 ± 0.44
CC1(C)S[C@@H]2[C@H](NC(=O)[C@H](N)c3ccccc3)C(=O)N2[C@H]1C(=O)O [Ampicillin trihydrate]	0.924 ± 0.41
NCCCC[C@H](N[C@@H](CCc1ccccc1)C(=O)O)C(=O)N1CCC[C@H]1C(=O)O [Lisinopril]	1.16 ± 0.32
CNC[C@H](O)[C@@H](O)[C@H](O)[C@H](O)CO [Meglumine]	0.734 ± 0.11
Cc1cc(NS(=O)(=O)c2ccc(N)cc2)no1 [Sulfamethoxazole]	0.872 ± 0.23
Nc1nc2c(ncn2COC(CO)CO)c(=O)[nH]1 [Ganciclovir]	0.62 ± 0.26
